Assay results taken from the supplement of paper PMC5919970.
The full ranking holds about 2,000 compounds; the median of “fractional viability relative to vehicle” is about 0.91, and the lowest 2% start at about 0.045. The entries come from a sample that favours the lowest values as a whole.

Tested on: TYKNU
Assay: fractional viability relative to vehicle; TYKNU is a high-grade serous ovarian cancer line; higher = less growth inhibition
Details: 72 h
How it was run: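 TYKNU control cells or lentiCRISPRv2 knockout derivatives were seeded at 500 cells per well into drug-stamped 384-well plates holding a ~2100-compound library at 2 or 10 μM, in duplicate. Cells were grown at 37 °C in 5% CO2 in RPMI 1640 with 10% FBS, and drug treatment lasted 72 h. Viability was read by Cell Titer Glo luminescence. Duplicate treatment wells were averaged and normalised to duplicate control wells from the same plate position.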

[1] = 2uM, genotype: DNM1L knockout (sgDNM1L #1)
[2] = 2uM, genotype: sgCTRLA1 (non-targeting control)
[3] = 10uM, genotype: DNM1L knockout (sgDNM1L #1)
[4] = 10uM, genotype: sgCTRLA1 (non-targeting control)

Structure (SMILES) | fractional viability [1] | fractional viability [2] | fractional viability [3] | fractional viability [4]
CC(NC(=O)C(Cc1ccccc1)NC(=O)OCc1ccccc1)C(=O)CF (stereo not drawn) | 0.85 | 0.869 | 0.793 | 0.606
COC[C@H](NC(=O)c1cnc(C)s1)C(=O)N[C@@H](COC)C(=O)N[C@@H](Cc1ccccc1)C(=O)[C@@]1(C)CO1 [Oprozomib (ONX 0912)] | 0.0658 | 0.0656 | 0.055 | 0.0445
CC(C)C[C@H](NC(=O)[C@H](CCc1ccccc1)NC(=O)CN1CCOCC1)C(=O)N[C@@H](Cc1ccccc1)C(=O)N[C@@H](CC(C)C)C(=O)[C@@]1(C)CO1 [Carfilzomib (PR-171)] | 0.0773 | 0.0587 | 0.0559 | 0.057
COC(=O)[C@H](Cc1ccccc1)NC(=O)[C@@H](N)CC(=O)O [Aspartame] | 1.02 | 1.15 | 0.941 | 0.985
CC(C)C[C@H](NC(=O)[C@H](Cc1ccccc1)NC(=O)c1cnccn1)B(O)O [Bortezomib (PS-341)] | 0.1 | 0.0838 | 0.101 | 0.0762
COc1ccc(C[C@H](NC(=O)[C@H](C)NC(=O)CN2CCOCC2)C(=O)N[C@@H](Cc2ccccc2)C(=O)[C@@]2(C)CO2)cc1 | 0.0589 | 0.0514 | 0.0565 | 0.0416
C[C@@]1(C(=O)Nc2ccc(F)nc2)CCCN1c1nc(Nc2cc(C3CC3)n[nH]2)c2cccn2n1 | 0.561 | 0.689 | 0.282 | 0.252
O=C(N/N=C/c1cc(O)c(O)cc1O)c1cc2ccccc2cc1O [Dyngo-4a] | 0.912 | 1.05 | 0.857 | 0.867
Oc1ccc(Cc2nc3c(Cc4ccccc4)nc(-c4ccc(O)cc4)cn3c2O)cc1 [Coelenterazine] | 0.928 | 1.05 | 0.977 | 0.839
O=C1N=C(O)NC1(c1ccccc1)c1ccccc1 [Phenytoin sodium] | 1.03 | 1.09 | 0.864 | 1.04
CCc1cc(Nc2nccc(-c3c(-c4ccc(OC)c(C(=O)Nc5c(F)cccc5F)c4)nc4ccccn34)n2)c(OC)cc1N1CCC(N2CCN(S(C)(=O)=O)CC2)CC1 | 1.12 | 1.04 | 0.72 | 0.915
CC(O)c1cc(C(=O)N[C@@H](C)Cn2ccc(-c3ccc(C#N)c(Cl)c3)n2)n[nH]1 (stereo partly drawn) | 0.762 | 0.897 | 0.94 | 0.769
CN(C)Cc1c(C(=O)NCCOc2ccc(C(=O)NO)cc2)oc2ccccc12 | 0.184 | 0.244 | 0.0877 | 0.133
COc1cccc(-n2c(=O)[nH]c3cc(Cl)n(-c4ccc(-c5cccc(OC)c5O)cc4)c3c2=O)c1 | 0.844 | 1.02 | 0.857 | 0.918
COc1ccc2[nH]cc(/C=C3\C(=O)Nc4ccc(NC(=O)CCN5CCCCC5)cc43)c2c1 | 0.761 | 0.929 | 0.809 | 0.795
CN1CCN(C(=O)c2cc3cc(Cl)ccc3[nH]2)CC1 | 1.13 | 1.23 | 0.961 | 1.16
CN1CCCN(C(=O)c2cccc(-c3ccc(/C=C4/C(=O)Nc5ccc(Cl)cc54)o3)c2)CC1 | 0.0585 | 0.0575 | 0.0139 | 0.00867
